Bioassay records deposited in PubChem BioAssay by National Center for Advancing Translational Sciences (NCATS).
Most compounds without a hit are left out; they make up all but 17% or so of the library.
TDP1 cell noCPT = qHTS for Inhibitors of human tyrosyl-DNA phosphodiesterase 1 (TDP1): qHTS in cells in absence of CPT; DT40 Tdp1-/- hTDP1 cells, no CPT, ATP luminescence, 48 h; Potency, µM (titrated, usually from 46.2 µM), without a hit: top-dose activity change, negative = growth inhibition, usual class: inhibitors; actives 15% (n = 420,000); AID 686978, 2013; note: % is set by controls: 0 for no effect and ±100 for the full control effect; nearly all actives have a fitted effect of over 55% in size
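Stably hTDP1-transfected Tdp1-null chicken DT40 cells were treated with library compounds minus camptothecin and grown for at least 48 hr at 37 °C, after which cellular ATP was quantified by luminescence.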
ClpP mod = qHTS Assay for Activators of ClpP; ATP-dependent Clp protease proteolytic subunit (Bacillus subtilis (strain 168)), P80244; purified B. subtilis ClpP, FRET peptide cleavage, 20 min; Potency, µM (doses to about 57.5 µM), inactives show at the top dose activity change, negative = active; actives 1.9% (n = 340,000); active = well fitted falling curve with a large enough effect; inconclusive = small, poorly fitted or top-dose-only effect; inactive = no such curve, though single readings can be large or run the other way; note: the source files actives as falling curves though it sought activators and does not explain the sign; nearly all actives have a fitted effect of over 65% in size
Target sequence (P80244 whole entry, looked up): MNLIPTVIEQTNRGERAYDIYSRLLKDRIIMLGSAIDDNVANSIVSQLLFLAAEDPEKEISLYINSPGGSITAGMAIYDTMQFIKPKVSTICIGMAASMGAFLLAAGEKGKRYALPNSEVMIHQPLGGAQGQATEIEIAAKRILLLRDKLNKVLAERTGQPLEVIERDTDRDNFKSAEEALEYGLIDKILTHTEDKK
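Purified B. subtilis ClpP, 10 microg/mL final in Tris/HCl pH8 with KCl, BSA, glycerol and Tween-20, cleaved an Abz/nitrotyrosine-quenched decapeptide. Fluorescence (ex 320, em 430) was read at 0 and 20 min at room temperature. Delta was normalized to 5.8 microM ADEP and DMSO/no-enzyme controls.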
TDP1 inh = blocks human tyrosyl-DNA phosphodiesterase 1; Potency, µM (series often up to 130 µM), inactives show at the top dose activity change, negative = inhibition, hits mostly inhibitors; recombinant TDP1, AlphaScreen DNA substrate cleavage; Q9NUW8; actives 0.28% (n = 350,000); note: % is set by controls: 0 for no effect and ±100 for the full control effect; nearly all actives have a fitted effect of over 40% in size
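Compounds were preincubated with Tdp1 (1 nM final) for 15 min at room temperature before substrate (15 nM final) started a 5 min reaction; beads (10 ug/ml final) were then added for 10 min before AlphaScreen detection.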
DT40 TDP1 CPT = growth inhibition of DT40 Tdp1-/-;hTDP1 cells with camptothecin (screen for TDP1 inhibitors); AID 686979; actives 12% (n = 420,000); Potency, µM (series often up to 46.2 µM), without a hit: top-dose activity change, negative = growth inhibition, hits mostly inhibitors; chicken DT40 Tdp1-/-;hTDP1 cells + 20 nM CPT, ATP luminescence, 48 h; note: % is set by controls: 0 for no effect and ±100 for the full control effect; nearly all actives have a fitted effect of over 55% in size
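Cell growth measured by CellTiter-Glo luminescence after a minimum 48 h, 37 C compound exposure with 20 nM CPT in Tdp1-knockout DT40 cells stably expressing hTDP1, seeded 400/well; qHTS titration format.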
An asterisk follows results filed as active; ? = inconclusive; · = no result shown. Unless noted, calls come from the whole dose curve; as a rule, active = well fitted curve in the direction sought with a large enough effect; inconclusive = small, poorly fitted or top-dose-only effect, or another doubt; inactive = no such curve, though single readings can be large; an effect the other way counts as inactive or inconclusive. Potency is the fitted concentration of half-maximal effect.

SMILES	TDP1 cell noCPT	ClpP mod	TDP1 inh	DT40 TDP1 CPT
Cc1ccc(Cl)cc1N1CCN(C(=O)C2CCCN(Cc3nc(-c4cccc(Cl)c4)oc3C)C2)CC1 (stereo not given)	?	2%	10%	?
CC(=O)c1ccc(NC(=O)CN2C(=O)/C(=C/C(C)=C/c3ccccc3)SC2=S)cc1	?	3%	8%	-16%
CC(C)(C)S(=O)(=O)/C(C#N)=C/c1cccn1S(=O)(=O)c1ccccc1	23µM*	1%	·	-9%
Oc1c(CN2CCCCC2)cc(COCc2ccccc2)c2cccnc12	4.6µM*	2%	-3%	4.1µM*
COc1ccc(-c2cn3nc(N4CCCC(C(=O)Nc5ccccc5OC)C4)sc3n2)cc1 (stereo not given)	16µM*	1%	5%	15µM*
O=C(CSC1=NCCS1)N1N=C(c2cccs2)CC1c1ccc(F)cc1 (stereo not given)	?	5%	·	?
Cc1ccc(C)c(OCC(=O)Nc2ccc(S(=O)(=O)Nc3onc(C)c3C)cc2)c1	6%	·	-2%	-18%
COC(=O)c1ccc(CN2C(=O)NC(CC(C)C)C2=O)cc1 (stereo not given)	10%	1%	5%	-6%
CC(C)(C)C(=O)OCOP(=O)(OCOC(=O)C(C)(C)C)C(C)(Oc1ccc(O)cc1)P(=O)(OCOC(=O)C(C)(C)C)OCOC(=O)C(C)(C)C	·	·	-1%	·
COc1ccc(C(=O)N2CCC3(CC2)CCN(C(c2ccccc2)c2ccccc2)CC3)cc1	-16%	·	·	-8%
COC(=O)c1c(C)sc(-c2c(-c3ccc4c(c3)OCCO4)[nH]c3c2c(=O)[nH]c(=O)n3C)c1O	21µM*	1%	-11%	?
CCOC(=O)C1=CC[C@@H](c2cc3ccc(OC)cc3n2C)N(S(=O)(=O)c2ccc(C)cc2)[C@H]1C(=O)OCC	?	75%	1%	?
CCOC(=O)C1CCN(Cc2ccc(OCc3ccccc3)cc2)CC1	-14%	0%	·	-24%
O=c1c2ccccc2sn1-c1cc(S(=O)(=O)N2CCOCC2)ccc1N1CCCC1	12µM*	-2%	-6%	5.8µM*
CCOC(=O)c1[nH]c2ccc(Br)cc2c1NC(=O)CCN1CCC(C(=O)OCC)CC1	16µM*	-4%	2%	21µM*
Cc1ccc(S(=O)(=O)Nc2ccccc2N=Cc2ccc([N+](=O)[O-])cc2[N+](=O)[O-])cc1	18µM*	1%	·	26µM*
N#CC1=C(N)N2C(=C(C#N)C13CCCCC3)SC1CCCCC12O (stereo not given)	13µM*	-1%	-3%	10µM*
Cc1ccc(-c2cc(C(F)F)nc(S(C)(=O)=O)n2)cc1	1.3µM*	·	-5%	0.92µM*
Cc1nc(NC(=O)C(C)(C)C)sc1C(=O)Cn1cc(-c2ccc(C(C)(C)C)cc2)nn1	?	-3%	·	?
CC(C)C(=O)OCc1cc(=O)n2nc(C3CC3)sc2n1	6%	-6%	5%	-17%
COc1ccc(NC(=S)NNC(=O)COc2ccc(Cl)cc2Cl)cc1	21µM*	-22%	0%	?
Cc1ccc(-c2nc3sccn3c2Nc2ccccc2C)cc1	23µM*	0%	10%	?
COC(=O)CSc1nc2sc3c(c2c(=O)n1-c1ccccc1)C(C)CCC3 (stereo not given)	-6%	-3%	·	-11%
CC1CC(CCN)(c2ccccc2)C(C)CN1C (stereo not given)	0%	·	·	2%
CC(=O)N(c1ccc(C)cc1)c1nc(C)cc(C)c1C#N	-9%	·	8%	3%
SMILES	TDP1 cell noCPT	ClpP mod	TDP1 inh	DT40 TDP1 CPT
CC(=O)c1cccc(NC(=O)CN2C(=O)c3ccccc3Sc3ncccc32)c1	8.2µM*	0%	0%	16µM*
COc1ccc(-c2ccc(CN3C(CC(C)C)C(=O)N(Cc4cn(Cc5ccco5)nn4)CCS3(=O)=O)cc2)cc1 (stereo not given)	7.3µM*	-5%	·	7.3µM*
CC(=O)Nc1ccc(S(=O)(=O)NCC(=O)OCC(=O)NCCc2ccccc2)cc1	0%	-3%	·	21%
Cc1cc(Oc2cccc3c2S(=O)(=O)N(C2CCCC2)CC(COCc2ccccc2)O3)cc(C)c1C (stereo not given)	16µM*	-3%	·	23µM*
COc1ccc(C(=O)C2CCCN(C(=O)c3ccccc3C(C)=O)C2)cc1F (stereo not given)	?	·	3%	?
CN1/C(=C/C(=O)c2nc(S(C)(=O)=O)ncc2Cl)C(C)(C)c2ccccc21	0.46µM*	1%	6%	0.58µM*
COc1ccccc1/C=N/NC(=O)c1cccc2ccccc12	?	0%	·	23µM*
CCC(C)c1ccc(OCC(=O)Nc2ccc3c(c2)C(=O)NC3=O)cc1 (stereo not given)	?	-6%	-5%	2%
COCCCNCC1C(Oc2ccc(Cl)cc2)C(=O)N1c1ccccc1C (stereo not given)	16µM*	-13%	1%	?
Cc1ccc(NC(=O)N2CCN(Cc3nc4ccc(C)cc4o3)CC2)c(Cl)c1	-2%	0%	4%	-3%
Cc1ccccc1CNS(=O)(=O)c1c(C)[nH]c(C)c1C(=O)N1CCCCC1	-1%	0%	3%	?
CCOc1ccc(NC(=O)CN(C)C(=O)c2ccccc2CCc2ccccc2)cc1OCC	?	·	·	21µM*
O=c1c(-c2ccccc2)nc2cnc(N3CCOCC3)nc2n1Cc1cccs1	-10%	·	·	?
CC(C)(C)c1ccc(-c2cc(C(=O)NNC(=O)Nc3ccccc3)c3ccccc3n2)cc1	21µM*	-20%	6%	?
CCCOc1ccc(CC(=O)N/N=C\c2ccc(F)cc2)cc1	?	-5%	·	-23%
COc1ccc2c(c1)c(C(=O)N1CCN(C)CC1)c(C)n2-c1ccccc1	-10%	-1%	5%	-15%
CCCC(=O)Nc1nc(C)c(-c2csc(Nc3ccccc3OC)n2)s1	?	-6%	6%	-28%
CC(C)(C)CC(C)(C)N=C1Nc2cc(Cl)c(Cl)cc2N[C@]12C[C@H]1CCCC(=O)N3CC[C@@H](C2)[C@@H]13	11µM*	-4%	·	?
Cc1ccc(S(=O)(=O)N2CCCC(c3nc4c(nnn4Cc4ccc(OC(F)(F)F)cc4)c(=O)[nH]3)C2)cc1 (stereo not given)	-13%	-1%	6%	-6%
c1ccc(-c2cc3c(N4CCCCC4)ncnc3s2)cc1	?	·	2%	-39%
COc1ccc(C(=O)/C=C/c2ccc(O)cc2)c(O)c1CC=C(C)C	?	-5%	4%	13µM*
CC1(C)Cc2nc(NC3CCCCC3)c(C#N)cc2CO1	23µM*	-1%	0%	?
